In the supplement of paper PMC10849652:
About 8,800 targets were measured; listed, in parts, are those with a hit and a random draw of the rest. About 0.5% of all pairs of compound and target were hits. Unmarked numbers belong to inactive results.

Legend:
Test in all cases: log2 fold change, soluble protein after heating vs DMSO (PISA); higher = thermal stabilisation; K562 lysate, 10 uM; active = over 0.2 and 3.5 SD of the protein, either way, in both replicates (recomputed)
[1] = compound: CS(=O)(=O)CCNCc1ccc(-c2ccc3ncnc(Nc4ccc(OCc5cccc(F)c5)c(Cl)c4)c3c2)o1 [lapatinib]
Procedure, shortened: (§1)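 Pellets of K562 cells were dounce-homogenised in PBS pH 7.4 with 1 mM MgCl2, and the crude extract was held at 1 mg/mL protein for a 30 min treatment with 10 μM compound. Aliquots were heated for 3 min over 48°C-58°C and pooled before NP-40 was added to 0.5% at 4°C. The supernatant from 21,000xg for 90 min was quantified by TMTpro 16plex LC-MS/MS with channel sums equalised. Values are reported from duplicates as log-two fold change in thermal stability relative to solvent controls.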

[2] = compound: CS(=O)(=O)N1CCN(Cc2cc3nc(-c4cccc5[nH]ncc45)nc(N4CCOCC4)c3s2)CC1 [pictilisib]
Procedure, shortened: as §1

[3] = compound: C[C@@H](Oc1cc(-c2cnn(C3CCNCC3)c2)cnc1N)c1c(Cl)ccc(F)c1Cl [crizotinib]
Procedure, shortened: as §1

[4] = compound: C[C@H](C1=CC=C(C=C1)C(=O)NC2=C3C=CNC3=NC=C2)N
Procedure, shortened: as §1

[5] = compound: C[C@H](Nc1ncnc2nc[nH]c12)c1cc2cccc(Cl)c2c(=O)n1-c1ccccc1 [duvelisib]
Procedure, shortened: as §1

[6] = compound: Cc1cc(Nc2cc(CN3CCOCC3)c3nc(C)c(Cc4ccc(Cl)cc4F)n3n2)n[nH]1 [gandotinib]
Procedure, shortened: as §1

[7] = compound: Cc1cc(Nc2cc(N3CCN(C)CC3)nc(Sc3ccc(NC(=O)C4CC4)cc3)n2)n[nH]1 [tozasertib]
Procedure, shortened: as §1

[8] = compound: Cc1ccc(-n2nc(C(C)(C)C)cc2NC(=O)Nc2ccc(OCCN3CCOCC3)c3ccccc23)cc1 [doramapimod]
Procedure, shortened: as §1

[9] = compound: Cc1ccc(NC(=O)c2ccc(CN3CC[C@H](N(C)C)C3)c(C(F)(F)F)c2)cc1Nc1nccc(-c2cncnc2)n1 [bafetinib]
Procedure, shortened: as §1

[10] = compound: Cc1cccc(CC(=O)N2CCc3c2ccc(-c2cn(C)c4ncnc(N)c24)c3F)n1
Procedure, shortened: as §1

Chain of UniProt Q9H6S3 (Q9H6S3 whole entry, looked up): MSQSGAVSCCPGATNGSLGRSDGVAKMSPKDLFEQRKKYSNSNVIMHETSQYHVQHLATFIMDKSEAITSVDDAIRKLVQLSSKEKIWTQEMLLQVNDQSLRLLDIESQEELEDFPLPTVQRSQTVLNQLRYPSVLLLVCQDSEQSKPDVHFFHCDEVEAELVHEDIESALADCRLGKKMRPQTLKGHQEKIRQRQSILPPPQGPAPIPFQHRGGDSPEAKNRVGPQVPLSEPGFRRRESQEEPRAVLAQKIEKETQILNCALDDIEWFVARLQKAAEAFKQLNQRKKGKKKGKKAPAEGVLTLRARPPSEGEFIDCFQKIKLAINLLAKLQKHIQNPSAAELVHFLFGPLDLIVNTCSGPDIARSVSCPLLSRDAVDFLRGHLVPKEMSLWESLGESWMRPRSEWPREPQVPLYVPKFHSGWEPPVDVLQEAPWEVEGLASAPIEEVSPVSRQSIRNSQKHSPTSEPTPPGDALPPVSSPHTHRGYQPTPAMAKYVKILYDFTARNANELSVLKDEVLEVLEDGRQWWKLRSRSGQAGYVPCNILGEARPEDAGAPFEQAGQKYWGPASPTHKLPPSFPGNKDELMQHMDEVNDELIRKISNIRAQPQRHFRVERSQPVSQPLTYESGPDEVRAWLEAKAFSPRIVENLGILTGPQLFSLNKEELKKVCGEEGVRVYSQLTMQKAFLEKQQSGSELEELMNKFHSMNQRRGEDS
Chain of UniProt Q9NZC3 (Q9NZC3 whole entry, looked up): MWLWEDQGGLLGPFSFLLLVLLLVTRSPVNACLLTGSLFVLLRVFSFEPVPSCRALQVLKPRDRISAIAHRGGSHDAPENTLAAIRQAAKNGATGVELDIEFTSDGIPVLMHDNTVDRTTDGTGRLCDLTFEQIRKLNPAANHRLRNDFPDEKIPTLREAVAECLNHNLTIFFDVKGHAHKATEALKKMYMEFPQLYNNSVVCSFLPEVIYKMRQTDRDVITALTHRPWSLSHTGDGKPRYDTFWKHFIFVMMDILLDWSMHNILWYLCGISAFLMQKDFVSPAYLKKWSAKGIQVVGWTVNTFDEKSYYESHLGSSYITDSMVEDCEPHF
Chain of UniProt Q9NR50 (Q9NR50 whole entry, looked up): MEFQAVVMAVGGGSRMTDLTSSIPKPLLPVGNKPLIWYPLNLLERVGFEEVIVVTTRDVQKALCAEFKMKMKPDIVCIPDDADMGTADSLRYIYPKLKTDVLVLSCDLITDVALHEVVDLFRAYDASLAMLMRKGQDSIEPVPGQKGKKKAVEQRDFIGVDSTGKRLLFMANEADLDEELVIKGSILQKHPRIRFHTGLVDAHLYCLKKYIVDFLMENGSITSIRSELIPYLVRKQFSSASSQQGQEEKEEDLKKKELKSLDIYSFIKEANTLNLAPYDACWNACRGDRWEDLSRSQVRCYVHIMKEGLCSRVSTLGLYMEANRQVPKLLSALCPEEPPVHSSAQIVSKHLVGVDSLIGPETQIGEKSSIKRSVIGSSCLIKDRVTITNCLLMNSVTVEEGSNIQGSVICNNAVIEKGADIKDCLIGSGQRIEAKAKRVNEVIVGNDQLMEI
Chain of UniProt O43427 (O43427 whole entry, looked up): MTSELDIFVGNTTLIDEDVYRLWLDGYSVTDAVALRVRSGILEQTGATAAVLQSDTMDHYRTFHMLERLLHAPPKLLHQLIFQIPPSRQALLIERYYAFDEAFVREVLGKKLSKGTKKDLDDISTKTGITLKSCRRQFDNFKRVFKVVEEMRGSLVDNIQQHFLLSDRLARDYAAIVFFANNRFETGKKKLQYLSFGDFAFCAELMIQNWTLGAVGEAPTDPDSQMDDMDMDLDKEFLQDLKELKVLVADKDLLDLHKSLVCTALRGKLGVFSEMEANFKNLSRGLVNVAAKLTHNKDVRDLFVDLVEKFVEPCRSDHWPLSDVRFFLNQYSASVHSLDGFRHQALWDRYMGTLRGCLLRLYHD
Chain of UniProt Q8IY81 (Q8IY81 whole entry, looked up): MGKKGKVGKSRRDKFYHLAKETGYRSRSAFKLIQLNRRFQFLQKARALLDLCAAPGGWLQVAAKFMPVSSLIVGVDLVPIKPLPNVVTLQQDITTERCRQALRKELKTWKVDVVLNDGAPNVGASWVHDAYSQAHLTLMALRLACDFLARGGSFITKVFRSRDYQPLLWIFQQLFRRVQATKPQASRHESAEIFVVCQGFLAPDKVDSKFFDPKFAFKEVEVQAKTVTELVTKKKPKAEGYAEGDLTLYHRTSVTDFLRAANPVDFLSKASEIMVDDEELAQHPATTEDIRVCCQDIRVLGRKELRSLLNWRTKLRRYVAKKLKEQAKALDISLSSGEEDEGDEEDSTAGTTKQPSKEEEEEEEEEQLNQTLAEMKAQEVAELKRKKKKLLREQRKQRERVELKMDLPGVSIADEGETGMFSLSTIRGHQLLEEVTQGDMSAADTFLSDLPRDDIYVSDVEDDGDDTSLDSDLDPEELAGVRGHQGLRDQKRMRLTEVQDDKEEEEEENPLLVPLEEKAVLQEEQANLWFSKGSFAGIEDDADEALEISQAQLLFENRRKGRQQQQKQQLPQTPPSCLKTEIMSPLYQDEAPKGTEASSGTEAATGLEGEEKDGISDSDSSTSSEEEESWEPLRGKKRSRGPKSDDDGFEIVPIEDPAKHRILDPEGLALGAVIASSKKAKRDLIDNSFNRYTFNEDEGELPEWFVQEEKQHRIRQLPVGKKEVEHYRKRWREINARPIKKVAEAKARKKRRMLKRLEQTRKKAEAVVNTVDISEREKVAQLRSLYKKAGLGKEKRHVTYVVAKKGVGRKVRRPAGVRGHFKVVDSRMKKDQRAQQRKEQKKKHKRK
Chain of UniProt Q9GZT9 (Q9GZT9 whole entry, looked up): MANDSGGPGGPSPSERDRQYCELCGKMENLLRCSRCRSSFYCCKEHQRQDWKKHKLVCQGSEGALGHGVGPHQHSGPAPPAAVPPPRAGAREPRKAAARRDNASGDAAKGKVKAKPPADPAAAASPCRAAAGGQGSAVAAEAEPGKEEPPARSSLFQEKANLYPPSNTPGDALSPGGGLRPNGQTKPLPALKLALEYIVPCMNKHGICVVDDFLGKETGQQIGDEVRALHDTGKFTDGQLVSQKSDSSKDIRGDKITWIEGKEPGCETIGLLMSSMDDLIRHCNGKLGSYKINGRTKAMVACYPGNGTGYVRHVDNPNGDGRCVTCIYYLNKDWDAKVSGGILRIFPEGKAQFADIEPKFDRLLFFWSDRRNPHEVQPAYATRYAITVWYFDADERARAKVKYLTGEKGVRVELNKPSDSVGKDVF
Chain of UniProt Q9NZN4 (Q9NZN4 whole entry, looked up): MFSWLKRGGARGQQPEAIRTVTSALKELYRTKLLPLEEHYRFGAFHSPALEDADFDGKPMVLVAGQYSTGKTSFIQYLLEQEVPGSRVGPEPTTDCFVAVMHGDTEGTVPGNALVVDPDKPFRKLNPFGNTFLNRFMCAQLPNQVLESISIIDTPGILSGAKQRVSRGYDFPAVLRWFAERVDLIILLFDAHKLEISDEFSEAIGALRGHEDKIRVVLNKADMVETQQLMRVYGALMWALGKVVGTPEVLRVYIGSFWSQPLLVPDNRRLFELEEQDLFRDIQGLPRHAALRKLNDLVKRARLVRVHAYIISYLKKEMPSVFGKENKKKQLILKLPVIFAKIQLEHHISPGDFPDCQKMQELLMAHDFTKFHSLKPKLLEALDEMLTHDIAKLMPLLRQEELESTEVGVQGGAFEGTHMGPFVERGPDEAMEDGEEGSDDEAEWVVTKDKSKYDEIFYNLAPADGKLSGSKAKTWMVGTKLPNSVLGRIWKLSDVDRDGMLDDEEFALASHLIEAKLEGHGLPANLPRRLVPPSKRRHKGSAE
Chain of UniProt Q7L8L6 (Q7L8L6 whole entry, looked up): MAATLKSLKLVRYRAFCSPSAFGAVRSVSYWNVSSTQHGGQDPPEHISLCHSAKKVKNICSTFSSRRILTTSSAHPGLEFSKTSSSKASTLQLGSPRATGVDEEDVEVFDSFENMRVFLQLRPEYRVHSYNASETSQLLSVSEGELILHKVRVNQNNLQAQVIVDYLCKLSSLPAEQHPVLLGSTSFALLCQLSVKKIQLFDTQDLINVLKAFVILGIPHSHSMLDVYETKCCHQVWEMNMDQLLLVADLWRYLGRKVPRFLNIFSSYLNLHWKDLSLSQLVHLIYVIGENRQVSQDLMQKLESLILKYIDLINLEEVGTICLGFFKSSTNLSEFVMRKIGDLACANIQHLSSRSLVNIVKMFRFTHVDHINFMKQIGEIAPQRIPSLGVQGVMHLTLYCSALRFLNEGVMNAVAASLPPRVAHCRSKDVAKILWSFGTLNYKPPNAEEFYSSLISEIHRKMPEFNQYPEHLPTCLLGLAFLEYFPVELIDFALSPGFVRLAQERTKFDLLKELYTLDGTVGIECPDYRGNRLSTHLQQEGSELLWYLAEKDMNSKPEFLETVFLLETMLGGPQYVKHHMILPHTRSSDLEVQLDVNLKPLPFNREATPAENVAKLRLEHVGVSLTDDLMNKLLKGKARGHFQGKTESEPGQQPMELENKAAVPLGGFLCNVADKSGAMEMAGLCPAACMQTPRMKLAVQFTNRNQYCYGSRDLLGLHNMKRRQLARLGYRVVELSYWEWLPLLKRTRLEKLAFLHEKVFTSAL
Chain of UniProt P54852 (P54852 whole entry, looked up): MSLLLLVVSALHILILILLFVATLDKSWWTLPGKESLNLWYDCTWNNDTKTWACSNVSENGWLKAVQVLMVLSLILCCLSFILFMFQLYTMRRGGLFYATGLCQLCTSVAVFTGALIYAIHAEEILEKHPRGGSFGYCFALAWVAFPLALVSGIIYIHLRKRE
Chain of UniProt Q9H410 (Q9H410 whole entry, looked up): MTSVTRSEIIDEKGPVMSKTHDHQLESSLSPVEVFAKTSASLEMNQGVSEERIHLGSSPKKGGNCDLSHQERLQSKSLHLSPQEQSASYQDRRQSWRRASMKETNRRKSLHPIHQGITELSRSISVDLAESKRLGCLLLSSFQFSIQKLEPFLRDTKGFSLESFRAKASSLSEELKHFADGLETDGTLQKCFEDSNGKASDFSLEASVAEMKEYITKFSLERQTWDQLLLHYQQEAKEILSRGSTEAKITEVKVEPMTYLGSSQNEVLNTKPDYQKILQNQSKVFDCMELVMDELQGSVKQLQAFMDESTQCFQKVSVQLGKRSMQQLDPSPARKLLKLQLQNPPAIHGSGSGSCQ

Target	log2 fold change [1]	log2 fold change [2]	log2 fold change [3]	log2 fold change [4]	log2 fold change [5]	log2 fold change [6]	log2 fold change [7]	log2 fold change [8]	log2 fold change [9]	log2 fold change [10]
GAPDH (UniProt P04406)	0.005	-0.024	0.066	0.043	0.003	-0.002	-0.005	-0.031	0.055	-0.082
FTSJ3 (UniProt Q8IY81)	0.013	0.023	-0.037	-0.031	-0.01	-0.019	-0.019	-0.025	0.013	0.031
GBF1 (UniProt Q92538)	-0.015	-0.023	-0.064	-0.026	-0.002	-0.108	0.014	-0.006	-0.043	0.049
EIF2B3 (UniProt Q9NR50)	-0.007	-0.021	-0.061	0.234 (active)	0.016	-0.115	-0.035	0.012	-0.024	-0.047
EPN2 (UniProt O95208)	-0.007	-0.037	-0.009	-0.407 (active)	0.055	0.165	-0.036	0.065	-0.027	0.093
DST (UniProt Q03001)	-0.019	0.015	-0.02	-0.17	0.018	0.101	0.024	0.023	-0.137	0.246
FDFT1 (UniProt P37268)	-0.037	-0.018	0.062	-0.045	0.19	0.207	-0.004	0	0.018	0.01
DSN1 (UniProt Q9H410)	0.009	-0.027	-0.016	-0.051	0.004	0.008	0.015	-0.037	-0.026	0.021
FASTKD5 (UniProt Q7L8L6)	-0.025	0.085	-0.075	0.089	-0.042	-0.193	0.056	0.036	0.169	-0.056
DVL2 (UniProt O14641)	0.096	-0.037	-0.056	0.026	0	-0.107	-0.039	0.106	-0.232	0.054
GCN1 (UniProt Q92616)	-0.034	-0.027	-0.125	-0.002	0.008	-0.121	0.017	0.019	-0.049	0.053
FAM114A2 (UniProt Q9NRY5)	0.106	-0.013	0.013	-0.023	0.011	0.449 (active)	-0.108	-0.011	-0.121	0.196
EIF3I (UniProt Q13347)	-0.009	-0.015	-0.004	-0.003	-0.009	-0.022	0.008	0.029	-0.052	0.01
EP400 isoform 5 (UniProt Q96L91)	0.052	-0.068	-0.04	-0.018	-0.036	-0.012	-0.041	0.02	-0.053	-0.011
EHD2 (UniProt Q9NZN4)	-0.047	-0.052	-0.033	0.004	0.026	-0.117	-0.004	0.02	-0.063	0.017
GEMIN5 (UniProt Q8TEQ6)	-0.025	-0.006	-0.069	-0.029	0.001	-0.087	0.009	0.012	-0.053	0.017
EIF2D (UniProt P41214)	-0.002	-0.014	-0.067	0.024	0.022	-0.084	0.029	0.032	-0.063	-0.01
EGLN1 (UniProt Q9GZT9)	-0.075	0.031	-0.018	0.037	0.199	-0.036	0.034	0.006	0.001	-0.055
GFPT1 (UniProt Q06210)	-0.001	-0.026	-0.033	0.009	-0.002	-0.066	-0.013	-0.001	-0.031	0.007
ELAVL1 isoform 2 (UniProt Q15717)	0.031	-0.002	-0.037	0.055	0.001	-0.067	-0.047	0.007	-0.004	-0.026
EPS8L2 (UniProt Q9H6S3)	0.044	-0.03	-0.012	-0.068	-0.086	0.061	-0.258	-0.046	-0.101	0.207
EEF1AKNMT (UniProt Q8N6R0)	-0.006	-0.046	-0.123	0.017	0.03	-0.133	-0.029	0.074	-0.014	-0.024
GDE1 (UniProt Q9NZC3)	-0.016	0.114	-0.005	0.842 (active)	0.049	-0.434 (active)	0.157	-0.017	-0.041	-0.409 (active)
EXOC5 (UniProt O00471)	-0.012	0.017	-0.067	0.055	-0.027	-0.202	0.025	0.027	-0.033	0.003
ESPL1 (UniProt Q14674)	0.053	0.07	-0.015	0.027	-0.011	0.026	0.024	-0.044	-0.077	0.057
FTSJ1 (UniProt Q9UET6)	0.01	-0.002	-0.051	0.051	-0.009	-0.088	-0.064	0.03	0.041	-0.052
FIBP (UniProt O43427)	-0.016	-0.074	-0.08	0.003	0.073	-0.031	0.05	-0.038	-0.025	0.094
ELF2 (UniProt Q15723)	0.256 (active)	0.039	-0.085	0.033	0.072	-0.046	-0.033	-0.042	-0.119	-0.075
EMP3 (UniProt P54852)	0	-0.03	-0.002	-0.763 (active)	0	0.351 (active)	-0.078	0.029	-0.019	0.329 (active)
GAMT (UniProt Q14353)	0.02	-0.028	0	0.02	0.082	0.002	-0.02	0.09	0.062	-0.046
